# Bioassay records deposited in PubChem BioAssay by National Center for Advancing Translational Sciences (NCATS).
# Most compounds without a hit are left out; they make up all but 1.3% or so of the library.
# Vif-A3F inh = qHTS for Inhibitors of Vif-A3F Interactions: qHTS; HeLa A3F-eYFP + Vif (tagged APOBEC3F with the HIV-1 protein that degrades it), YFP fluorescence increase; Potency, µM (doses to about 46.1 µM); actives 0.2% (n = 390,000); also: nearly all actives have a fitted effect of over 65% in size
#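 Fluorescence increase (Ex 488/Em 500-530) after overnight compound treatment at 37 deg C flags inhibition of Vif-driven A3F-eYFP loss in stable HeLa A3F-eYFP/Vif cells seeded overnight beforehand.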
# Vif-APOBEC3G blk = qHTS for Inhibitors of Vif-A3G Interactions: qHTS; HeLa A3G-eYFP + Vif (tagged APOBEC3G with the HIV-1 protein that degrades it), YFP fluorescence, overnight; Potency, µM (series often up to 46.1 µM), actives largely listed as inhibitors; actives 0.076% (n = 410,000); AID 602310, 2012; also: nearly all actives have a fitted effect of over 60% in size
# Target sequence (Q9HC16 whole entry, looked up): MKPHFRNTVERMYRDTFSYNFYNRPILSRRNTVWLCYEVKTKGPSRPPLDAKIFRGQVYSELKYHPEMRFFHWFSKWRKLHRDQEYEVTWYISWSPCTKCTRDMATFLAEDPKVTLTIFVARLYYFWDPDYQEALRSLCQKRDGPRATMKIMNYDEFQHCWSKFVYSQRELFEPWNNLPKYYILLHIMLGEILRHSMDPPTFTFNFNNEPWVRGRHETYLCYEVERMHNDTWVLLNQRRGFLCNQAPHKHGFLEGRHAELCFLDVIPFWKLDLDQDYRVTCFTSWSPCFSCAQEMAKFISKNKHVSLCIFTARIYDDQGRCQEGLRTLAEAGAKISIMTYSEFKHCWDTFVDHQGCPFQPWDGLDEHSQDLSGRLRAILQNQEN
#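 HeLa cells stably expressing Vif and C-terminally eYFP-tagged A3G, seeded overnight at 37 deg C, then exposed to compound by pintool overnight at 37 deg C. Rise in yellow fluorescence (Ex 488/Em 500-530, Acumen) marks blocked Vif-driven A3G degradation.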
# TRPML1 agonist = qHTS for Agonists of the Human Mucolipin Transient Receptor Potential 1 (TRPML1); Mucolipin-1 (Homo sapiens), Q9GZU1; activation, % (test concentration not listed); actives 0.12% (n = 410,000); TRPML1-expressing cells, Ca2+ dye fluorescence, FDSS; in the data active = activation above about 50%; inconclusive = mostly about 30% to 49%
#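 Tet-induced TRPML1-DL cells, 1,500 per well, cultured overnight, were loaded with a no-wash Ca2+ dye for 45–90 min. Calcium fluorescence was recorded on the FDSS for 110 s after compound addition, before the EC80 agonist (4 uM 54-4) was added.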
# GRP78 ERSR act = qHTS for Inducers of the Endoplasmic Reticulum Stress Response (ERSR) in Human Glioma: qHTS | U87-MG GRP78 promoter luciferase reporter, 16 h | Potency, µM, usual class: activators | actives 0.02% (n = 420,000) | AID 602332, 2012; also: series mostly up to about 76 µM; nearly all actives have a fitted effect of over 35% in size
#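 Stably transfected U87-MG human glioma cells carrying a GRP78-based luminescent sensor were seeded at 1000 cells/well, pin-dosed with compounds and incubated 16 h. Luciferase reagent was then added, and end-point luminescence was read after 10 min at room temperature.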
# TRPML1 inh = qHTS for Inhibitors of the Human Mucolipin Transient Receptor Potential 1 (TRPML1). Mucolipin-1 (Homo sapiens), Q9GZU1. TRPML1-inducible cells, Ca2+ dye fluorescence, FDSS; hits give low values; inhibition of EC80 agonist-evoked calcium signal. activity change, negative = inhibition, % (no concentration beside the values). actives 0.02% (n = 390,000); in the data active = activity change below about -50%; inconclusive = between about -30% and that limit;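 also: stimulus is agonist 54-4 at its EC80 concentration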
#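 TRPML1-DL cells, Tet-induced overnight (~16 h, 37 °C) at 1,500 cells/well, were loaded with Ca8 no-wash dye plus quencher for 45-90 min at room temperature. Compounds were pinned during FDSS kinetic reading; agonist 54-4 at EC80 (4 uM final) then added.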
# 12-LOX inh = Primary qHTS assay for inhibitors of human arachidonate 12S-lipoxygenase (ALOX12): Round 2; Polyunsaturated fatty acid lipoxygenase ALOX12 (Homo sapiens), P18054; purified 12hLO, xylenol orange hydroperoxide absorbance; Potency, µM (highest dose often 108 µM), hits mostly inhibitors; actives 1.1% (n = 580,000); AID 1671190, 2021
#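 Purified human 12hLO at 150 nM in 25 mM Hepes, 0.01% Triton X-100, pH 7.0, preincubated 15 min at room temperature with compound. Reaction started with 40 uM arachidonic acid, 30 min at room temperature. Hydroperoxide measured by Fe-xylenol orange, 573/405 nm absorbance ratio.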
# Numbers stand for hits; - = inactive; ? = inconclusive; . = no result shown; ! = a repeat was not active; [ ] = remark or other dose. Unless noted, calls follow the shape of the dose curve; as a rule, active = well fitted curve in the direction sought with a large enough effect; inconclusive = small, poorly fitted or top-dose-only effect, or another doubt; inactive = no such curve, though single readings can be large; an effect the other way counts as inactive or inconclusive.
SMILES,Vif-A3F inh,Vif-APOBEC3G blk,TRPML1 agonist,GRP78 ERSR act,TRPML1 inh,12-LOX inh
O=S(=O)(Nc1ccc(-c2ccc(N3CCOCC3)nn2)cc1)c1cccc(F)c1,.,.,.,.,.,-
Cc1ccc(C(=O)N/N=C/CCc2ccccc2)cc1C,.,.,.,.,.,-
COCCn1c(SCC(=O)c2cc(C)c(C)cc2C)nc2ccccc2c1=O,.,.,.,.,.,-
CCN(CC)c1ccc2cc(-c3nc4ccccc4n3C)c(=O)oc2c1,11.2µM,?,60.7,-,-,?
CC(=O)Nc1ccc(CNC(=O)Cc2c(F)cccc2Cl)cc1,.,.,.,.,.,-
CS(=O)(=O)c1cccc(C(=O)N2CCCCCCC2)c1,.,.,.,.,.,-
CC(=O)Nc1cc(-c2ccccc2N(C)C)cn2c(-c3cccc(C(F)(F)F)c3)cnc12,.,-,-,?,.,8.9µM
CCN(CC)S(=O)(=O)c1cc([N+](=O)[O-])ccc1N=Nc1c(O)[nH]c2ccccc12,12.6µM,-,-,-,-,-
O=C1NC(=S)/C(=C\c2ccc(-c3ccccc3Cl)o2)S1,-,-,-,-,-,35.5µM
O=C1C(=Cc2ccccc2[N+](=O)[O-])Cc2ccccc21,12.6µM,?,-,-,-,-
COc1ccc2c3c(n(C)c2c1)[C@H](CO)N(C(=O)Cc1ccccc1)CC31CCN(C(=O)Cc2ccccc2)CC1,.,.,.,.,.,-
CCC(=O)N1CCN(c2nc3c(s2)CC(C(=O)NCc2ccccc2)CC3)CC1 (stereo not drawn),.,.,.,.,.,-
Cc1nc(SCCc2nc3ccccc3[nH]2)c2oc3ccccc3c2n1,-,-,.,-,.,14.1µM
Clc1cccc(Cc2c(-c3ccco3)nc3c4ccccc4ccn23)c1,.,.,-,.,.,10µM
Cc1c(Cl)cccc1NC(=S)Nc1ccccn1,-,-,-,-,-,?
CCOC(=O)/C(=C/C=C1\Sc2ccccc2N1CC)C(C)=O,-,?,80.1,-,-,.
Cc1ccccc1Nc1nc(NCc2ccco2)c2ccccc2n1,-,-,-,-,-,?
O=C(Nc1nccs1)c1cc(-c2ccco2)nc2ccccc12,-,-,-,-,-,45µM
Cc1nc(C(=O)Nc2nc(C(C)(C)C)cs2)nn1-c1ccc(Cl)cc1,.,.,.,.,.,-
COc1ccc(-c2cccc(COc3cnc4c(ccn4CC(=O)O)c3)c2)c(C)c1,.,.,.,.,.,45µM
Cc1ccc(NC(=O)c2cc(C)no2)cc1,-,-,-,-,-,-
CCCCCNC(=O)C(c1cc2ccccc2o1)n1c(=O)c(-c2ccco2)nc2ccccc21 (stereo not drawn),.,.,.,.,.,39.8µM
CN(C)c1ccc(C(=O)OCc2ccc(C#N)cc2)cc1,.,.,.,.,.,-
COc1ccc(-c2cnc3c(NC=O)cc(-c4ccoc4)cn23)cc1OC,.,?,-,-,.,5µM
O=CNc1cc(-c2cccc(O)c2)cn2c(-c3ccc(F)cc3)cnc12,.,-,-,-,.,45µM
SMILES,Vif-A3F inh,Vif-APOBEC3G blk,TRPML1 agonist,GRP78 ERSR act,TRPML1 inh,12-LOX inh
COc1ccc2[nH]c(=O)c(-c3nnn(-c4ccc(F)cc4)n3)cc2c1,-,-,-,-,-,10µM
N#CC1(NC(=O)CNc2ccc(-c3nnnn3C3CC3)cc2)CCCC1,.,.,.,.,.,-
CC(C)n1c(-c2ccc(C(C)(C)C)cc2)n[nH]c1=S,-,-,-,-,-,15.8µM
COC(=O)C1CCC(=S)N1C(=O)c1ccccc1 (stereo not drawn),-,-,-,-,-,8.91µM
O=C(CN1CCN(c2ccc(F)cc2)CC1)N1CCC(Cc2ccccc2)CC1,-,-,-,-,-,?
CCC1=C[C@@H]2CN(C1)Cc1c([nH]c3ccccc13)[C@@](C(=O)OC)(c1cc3c(cc1OC)N(C)[C@@H]1[C@@](O)(C(=O)OC)[C@H](OC(C)=O)[C@]4(CC)C=CCN5CC[C@]31[C@@H]54)C2,.,.,.,-,.,4.3µM
COCCN1C(=O)[C@@H]2C[C@@H](CN2Cc2ccc(C(F)(F)F)cc2)Oc2ccccc21,.,.,.,.,.,-
COc1cc(NC(=S)Nc2ccccn2)cc(OC)c1,-,-,-,-,-,31.6µM
CCOC(=O)c1cnc(-n2nc(C)cc2C)nc1NCCc1ccccc1,-,-,-,-,-,45µM
COc1cccc(/C=C/C(=O)c2ccc(C(=O)O)s2)c1OC,.,.,.,.,.,-
COc1ccc(-c2cc(NC=O)c3ncc(-c4ccc(OC)c(OC)c4)n3c2)c(OC)c1,.,-,-,-,.,56µM
COc1cccc(N2C(=O)NC(=NC3CCCCC3)C23CCCN(CC2CC2)C3)c1 (stereo not drawn),.,.,.,.,.,-[6.33 µM]
Clc1ccc2nc(-c3ccco3)c(Cc3ccccc3)n2c1,.,-,-,-,-,18µM
Cc1cc(=O)n(CC(=O)NC(C)c2ccccc2)c2c1c(C)nn2C (stereo not drawn),-,-,-,-,-,50.1µM
COC(=O)[C@]1(Sc2ccc(C)cc2)CC(=O)N[C@@H]1c1ccco1,.,.,-,.,.,?
N#CC1=C(N)Oc2cc(N)ccc2C1c1ccc(F)cc1F (stereo not drawn),22µM,13µM,-,-,-,?
Cc1ccccc1N1CC(c2nc3ccccc3n2CCC2CCCCC2)CC1=O (stereo not drawn),-,-,-,-,-,?
COc1ccc(NC(=O)c2cc(C)no2)cc1,-,-,.,-,.,13µM
CC1=NOC(=O)/C1=C\c1ccc(-c2cccc(Cl)c2)o1,-,?,-,-,-,.
Oc1[nH]c2ccccc2c1N=Nc1ccccc1,25.1µM,?,-,-,-,-
O=C(Nc1c(Cl)cc(Cl)cc1Cl)C12CC3CC(CC(Cl)(C3)C1)C2,.,.,.,.,.,-
COc1ccc(Nc2nc(-c3ccccc3F)nc3ccccc23)cc1OC,-,-,-,-,-,?
CCCc1nc2ccc(C(=O)OC)cn2c1Cc1ccc(C)cc1,.,-,-,-,-,10µM
COc1cccc(N2C(=O)NC(=NC3CCCC3)C23CCCN(CC2CCCCC2)C3)c1 (stereo not drawn),.,.,.,.,.,79.4µM
